Experimental data: PubChem BioAssay (NCATS)
Inconclusive results are not listed. Values without a mark were called inactive. Active and inactive are the calls of the source. Calls follow the shape of the dose curve; as a rule, active = well fitted inhibition curve with a large enough effect; inconclusive = small, poorly fitted or top-dose-only effect; inactive = flat fitted curve, though single readings scatter.

What follows are molecules tested on CP256 (assay: qHTS profiling for inhibitors of Plasmodium falciparum proliferation (AID 504749; also: nearly all actives have a fitted effect of over 60% in size;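 as to activity, negative = inhibition: 0% = DMSO vehicle and full inhibition = artemisinin control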)). Conditions: P. falciparum in erythrocytes, SYBR Green DNA, 72 h; series mostly up to 28.7 µM; activity, negative = inhibition: at the top concentration.
Outline: (§1)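 Three-day growth assay of blood-stage parasites in erythrocytes (0.3% parasitemia, 2.5% hematocrit) at 37 C, 5% CO2, quantified by SYBR Green DNA staining after overnight detergent lysis.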
Potency is read from the fitted curve at half-maximal effect.

Structure (SMILES) | activity, negative = inhibition | Potency
CCN(CC)CCOc1ccc(-c2nc3cc(Cl)ccc3s2)cc1 | -22.9% | –
CCNC(=O)[C@@H]1CCCN1C(=O)[C@H](CCCN=C(N)N)NC(=O)[C@H](CC(C)C)NC(=O)[C@@H](Cc1c[nH]c2ccccc12)NC(=O)[C@H](Cc1ccc(O)cc1)NC(=O)[C@H](CO)NC(=O)[C@H](Cc1c[nH]c2ccccc12)NC(=O)[C@H](Cc1cnc[nH]1)NC(=O)[C@@H]1CCC(=O)N1 | – | 12.6 µM (active)
O=C1CSC2(CCN(CCCN3c4ccccc4Sc4ccc(Cl)cc43)CC2)N1 | -22.6% | –
CCCCCC(CC)COC(=O)CC(C(=O)OCC(CC)CCCC)S(=O)(=O)O (stereo not given) | -20.3% | –
O=CCCCC=O | -12.4% | –
CCCCC(=O)O[C@]1(C(=O)CO)[C@H](C)C[C@H]2[C@@H]3CCC4=CC(=O)C=C[C@]4(C)[C@@]3(F)[C@@H](O)C[C@@]21C | 1.98% | –
CCOC(=O)C1=C(C)NC(C)=C(C(=O)OCC)C1c1ccccc1C=CC(=O)OC(C)(C)C | 4.13% | –
CC(=O)Oc1cc(C)c(OC(C)=O)c2ccccc12 | – | 10 µM (active)
CN1C(=O)CN2CCc3ccccc3C2c2cc(Cl)ccc21 (stereo not given) | -7.86% | –
CC(C)N=c1cc2n(-c3ccc(Cl)cc3)c3ccccc3nc-2cc1Nc1ccc(Cl)cc1 | -5.35% [at 12.8 µM] | –
CCOC(=O)C1=CC2(CC)CCCN3CCc4c(n1c1ccccc41)C32 (stereo not given) | – | 6.31 µM (active)
CC[C@@]1(O)C(=O)OCc2c1cc1n(c2=O)Cc2cc3c([N+](=O)[O-])cccc3nc2-1 | – | 11.2 µM (active)
O=C(O)c1cc(=O)c2c3nc4ccccc4oc-3cc(=O)c2[nH]1 | -17.2% | –
COC(=O)[C@H]1[C@H]2CC3c4[nH]c5ccccc5c4CCN3C[C@@H]2CC[C@@H]1O (stereo not given in full) | 2.61% | –
CN=C(NC#N)Nc1ccc(C2=NNC(=O)C[C@@H]2C)cc1 | 7.03% | –
Cc1cn([C@H]2C[C@H](O)[C@@H](CO)O2)c(=O)[nH]c1=O | 0.963% | –
COC(=O)C1=C(C#N)NC(C)=C(C(=O)OC(C)C)C1c1cccc([N+](=O)[O-])c1 (stereo not given) | – | 7.94 µM (active)

The molecules below were run on CP260 in the same assay as above. Conditions: P. falciparum in erythrocytes, SYBR Green DNA, 72 h; series mostly up to 28.7 µM; activity, negative = inhibition: at the top concentration.
Outline: as §1

Structure (SMILES) | Potency | activity, negative = inhibition
COc1cc(-c2ccc(-[n+]3nc(-c4ccccc4)nn3-c3ccc([N+](=O)[O-])cc3)c(OC)c2)ccc1-[n+]1nc(-c2ccccc2)nn1-c1ccc([N+](=O)[O-])cc1 | 12.6 µM (active) | –
CC(C)=O | – | 1.3%
CCNC(=O)[C@@H]1CCCN1C(=O)[C@H](CCCN=C(N)N)NC(=O)[C@H](CC(C)C)NC(=O)[C@@H](Cc1c[nH]c2ccccc12)NC(=O)[C@H](Cc1ccc(O)cc1)NC(=O)[C@H](CO)NC(=O)[C@H](Cc1c[nH]c2ccccc12)NC(=O)[C@H](Cc1cnc[nH]1)NC(=O)[C@@H]1CCC(=O)N1 | 3.55 µM (active) | –
CN(C)CCCN1c2ccccc2C(C)(C)c2ccccc21 | – | -29.2%
CCCCCC(CC)COC(=O)CC(C(=O)OCC(CC)CCCC)S(=O)(=O)O (stereo not given) | – | -3.26%
CC1=C(/C=C/C(C)=C/C=C/C(C)=C/C=C/C=C(C)/C=C/C=C(C)/C=C/C2=C(C)C(=O)CCC2(C)C)C(C)(C)CCC1=O | – | -6.23%
CC[C@@]1(O)C(=O)OCc2c1cc1n(c2=O)Cc2cc3c([N+](=O)[O-])cccc3nc2-1 | 3.55 µM (active) | –
O=C(O)c1cc(=O)c2c3nc4ccccc4oc-3cc(=O)c2[nH]1 | 12.6 µM (active) | –
COC(=O)[C@H]1[C@H]2CC3c4[nH]c5ccccc5c4CCN3C[C@@H]2CC[C@@H]1O (stereo not given in full) | – | 15.9%
CCCCCCOc1ccc(C(=N)N(CCCC)CCCC)c2ccccc12 | 4.47 µM (active) | –
CN=C(NC#N)Nc1ccc(C2=NNC(=O)C[C@@H]2C)cc1 | – | -4.85%
C#C[C@]1(O)CC[C@H]2[C@@H]3CCC4=CCCC[C@@H]4[C@H]3C(=C)C[C@@]21CC | – | -21.9%
COC(=O)C1=C(C#N)NC(C)=C(C(=O)OC(C)C)C1c1cccc([N+](=O)[O-])c1 (stereo not given) | 11.2 µM (active) | –
